Source: the supplement of paper PMC10849652
Targets with a hit are over-represented here; the source holds about 8,800 in all. About 0.5% of all pairs of compound and target were hits. Values without a mark were called inactive.

How the values were obtained:
Assay in all cases: log2 fold change, soluble protein after heating vs DMSO (PISA); higher = thermal stabilisation; K562 lysate, 10 uM; active = over 0.2 and 3.5 SD of the protein, either way, in both replicates (recomputed)
[1] = compound: CC(=O)c1cnc2ccc(-c3cc(Cl)c(O)c(Cl)c3)nc2c1N[C@H]1CC[C@H](CN(C)C)CC1
In short: (§1)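 Soluble protein was defined as the supernatant remaining after 21,000xg for 90 min, following pooling of heated aliquots and adjustment to 0.5% NP-40 at 4°C. Before that, crude K562 extract at 1 mg/mL protein in PBS pH 7.4 with 1 mM MgCl2 was treated with 10 μM compound for 30 min and heated for 3 min across 48°C-58°C. Quantification used TMTpro 16plex LC-MS/MS with channel sums equalised, and values are log-two fold changes in thermal stability relative to solvent controls from duplicates.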

[2] = compound: CC1=C(C(CC(=O)N1)C2=CC=C(C=C2)C(F)(F)F)C(=O)NC3=C(C=C4C(=C3)C=NN4)F
In short: as §1

[3] = compound: CC1=C(C=C(C=C1)NC(=O)C2=CC(=CC=C2)C(C)(C)C#N)NC3=CC4=C(C=C3)N=CN(C4=O)C
In short: as §1

[4] = compound: CC1=CC=C(C=C1)SC2=C3C=C(SC3=CN=C2)C(=O)N
In short: as §1

erlotinib = compound: C#Cc1cccc(Nc2ncnc3cc(OCCOC)c(OCCOC)cc23)c1 [erlotinib]
In short: as §1

[5] = compound: C/C(=N\NC(=O)C1=CC(=CC=C1)S(=O)(=O)N2CCOCC2)/C3=C(C=CC(=C3)Cl)O
In short: as §1

[6] = compound: C1=CC(=CC=C1C2=NC3=C(N2)C=C(C=C3)C(=O)N)OC4=CC=C(C=C4)Cl
In short: as §1

[7] = compound: C1=CC2=C(C=CC(=C2)/C=C\3/C(=O)NC(=NCC4=CC=CS4)S3)N=C1
In short: as §1

[8] = compound: C1=CC=C(C=C1)C2=NC(=C(N2)C3=CC=NC=C3)C4=CC(=C(C=C4)Cl)O
In short: as §1

[9] = compound: C1=CC=C2C(=C1)C3=NNC4=CC=CC(=C43)C2=O
In short: as §1

[10] = compound: C1CCN(C1)C(=O)NC2=CC=CC(=C2)NC3=NC=C(C(=N3)NCCC4=CN=CN4)Br
In short: as §1

[11] = compound: C1CN(CCC1(CC2=CC=C(C=C2)Cl)N)C3=NC=NC4=C3C=CN4
In short: as §1

IRAK-1-4 Inhibitor I = compound: C1COCCN1CCN2C3=CC=CC=C3N=C2NC(=O)C4=CC(=CC=C4)[N+](=O)[O-] [IRAK-1-4 Inhibitor I]
In short: as §1

ralimetinib = compound: CC(C)(C)Cn1c(N)nc2ccc(-c3[nH]c(C(C)(C)C)nc3-c3ccc(F)cc3)nc21 [ralimetinib]
In short: as §1

[12] = compound: CC(C)(O)CC(=O)NCCn1ccc2ncnc(Nc3ccc(Oc4cccc(C(F)(F)F)c4)c(Cl)c3)c21
In short: as §1

[13] = compound: CC(C)C1=C2N=C(C=C(N2N=C1)NCC3=CC=CC=C3)NCCCCCCN
In short: as §1

[14] = compound: CC1=C(C2=C(C=C1)C(=O)C3=CC=CC=C3N2CCCN)C
In short: as §1

[15] = compound: CC1=C(C=C(C=C1)NC(=O)C2=CC(=CC=C2)N(C)C)NC(=O)C3=CC=C(C=C3)O
In short: as §1

[16] = compound: C1=CC2=NC=CN=C2C=C1/C=C/3\C(=O)NC(=O)S3
In short: as §1

ibrutinib = compound: C=CC(=O)N1CCC[C@@H](n2nc(-c3ccc(Oc4ccccc4)cc3)c3c(N)ncnc32)C1 [ibrutinib]
In short: as §1

Chain of UniProt Q8TC12 (Q8TC12 whole entry, looked up): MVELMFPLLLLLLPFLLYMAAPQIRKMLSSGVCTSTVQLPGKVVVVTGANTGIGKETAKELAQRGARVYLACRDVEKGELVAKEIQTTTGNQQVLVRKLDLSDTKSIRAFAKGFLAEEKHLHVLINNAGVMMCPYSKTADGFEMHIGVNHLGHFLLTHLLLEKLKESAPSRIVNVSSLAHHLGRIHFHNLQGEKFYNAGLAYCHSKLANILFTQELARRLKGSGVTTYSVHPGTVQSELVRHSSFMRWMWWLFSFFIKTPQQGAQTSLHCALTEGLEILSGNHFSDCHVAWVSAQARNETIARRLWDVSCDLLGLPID
Chain of UniProt Q96LT9 (Q96LT9 whole entry, looked up): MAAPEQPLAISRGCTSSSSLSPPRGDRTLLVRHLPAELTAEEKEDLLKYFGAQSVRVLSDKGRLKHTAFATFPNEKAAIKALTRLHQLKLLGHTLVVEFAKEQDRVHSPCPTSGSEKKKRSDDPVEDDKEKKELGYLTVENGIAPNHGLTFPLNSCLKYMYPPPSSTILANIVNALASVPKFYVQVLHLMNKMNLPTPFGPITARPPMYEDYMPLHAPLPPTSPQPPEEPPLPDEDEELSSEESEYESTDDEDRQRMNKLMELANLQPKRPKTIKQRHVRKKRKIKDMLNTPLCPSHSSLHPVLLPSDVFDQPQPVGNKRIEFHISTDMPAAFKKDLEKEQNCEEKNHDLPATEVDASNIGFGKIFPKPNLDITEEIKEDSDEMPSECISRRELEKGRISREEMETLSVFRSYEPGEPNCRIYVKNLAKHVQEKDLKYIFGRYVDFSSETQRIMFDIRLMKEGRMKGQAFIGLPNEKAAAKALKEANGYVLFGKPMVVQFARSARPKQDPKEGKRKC
Chain of UniProt Q92698 (Q92698 whole entry, looked up): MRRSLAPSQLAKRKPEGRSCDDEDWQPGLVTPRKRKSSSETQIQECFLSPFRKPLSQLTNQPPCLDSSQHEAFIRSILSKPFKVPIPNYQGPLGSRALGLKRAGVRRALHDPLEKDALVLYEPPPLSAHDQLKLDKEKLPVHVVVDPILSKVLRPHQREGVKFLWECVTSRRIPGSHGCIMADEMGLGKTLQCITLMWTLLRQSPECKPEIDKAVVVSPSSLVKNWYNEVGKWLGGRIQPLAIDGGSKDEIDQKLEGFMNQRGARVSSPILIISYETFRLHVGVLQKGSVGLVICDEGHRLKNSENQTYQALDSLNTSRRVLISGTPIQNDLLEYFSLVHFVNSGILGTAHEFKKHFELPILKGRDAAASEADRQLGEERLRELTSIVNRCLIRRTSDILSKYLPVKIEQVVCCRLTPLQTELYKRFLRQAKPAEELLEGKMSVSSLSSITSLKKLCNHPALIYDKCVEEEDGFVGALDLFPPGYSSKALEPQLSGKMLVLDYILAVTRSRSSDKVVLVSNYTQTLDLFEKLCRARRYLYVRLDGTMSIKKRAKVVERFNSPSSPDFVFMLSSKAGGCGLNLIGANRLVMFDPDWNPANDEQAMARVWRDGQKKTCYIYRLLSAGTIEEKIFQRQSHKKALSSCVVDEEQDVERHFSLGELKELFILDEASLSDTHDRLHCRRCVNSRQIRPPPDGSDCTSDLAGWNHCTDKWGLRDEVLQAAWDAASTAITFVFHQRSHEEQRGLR
Chain of UniProt O15027 (O15027 whole entry, looked up): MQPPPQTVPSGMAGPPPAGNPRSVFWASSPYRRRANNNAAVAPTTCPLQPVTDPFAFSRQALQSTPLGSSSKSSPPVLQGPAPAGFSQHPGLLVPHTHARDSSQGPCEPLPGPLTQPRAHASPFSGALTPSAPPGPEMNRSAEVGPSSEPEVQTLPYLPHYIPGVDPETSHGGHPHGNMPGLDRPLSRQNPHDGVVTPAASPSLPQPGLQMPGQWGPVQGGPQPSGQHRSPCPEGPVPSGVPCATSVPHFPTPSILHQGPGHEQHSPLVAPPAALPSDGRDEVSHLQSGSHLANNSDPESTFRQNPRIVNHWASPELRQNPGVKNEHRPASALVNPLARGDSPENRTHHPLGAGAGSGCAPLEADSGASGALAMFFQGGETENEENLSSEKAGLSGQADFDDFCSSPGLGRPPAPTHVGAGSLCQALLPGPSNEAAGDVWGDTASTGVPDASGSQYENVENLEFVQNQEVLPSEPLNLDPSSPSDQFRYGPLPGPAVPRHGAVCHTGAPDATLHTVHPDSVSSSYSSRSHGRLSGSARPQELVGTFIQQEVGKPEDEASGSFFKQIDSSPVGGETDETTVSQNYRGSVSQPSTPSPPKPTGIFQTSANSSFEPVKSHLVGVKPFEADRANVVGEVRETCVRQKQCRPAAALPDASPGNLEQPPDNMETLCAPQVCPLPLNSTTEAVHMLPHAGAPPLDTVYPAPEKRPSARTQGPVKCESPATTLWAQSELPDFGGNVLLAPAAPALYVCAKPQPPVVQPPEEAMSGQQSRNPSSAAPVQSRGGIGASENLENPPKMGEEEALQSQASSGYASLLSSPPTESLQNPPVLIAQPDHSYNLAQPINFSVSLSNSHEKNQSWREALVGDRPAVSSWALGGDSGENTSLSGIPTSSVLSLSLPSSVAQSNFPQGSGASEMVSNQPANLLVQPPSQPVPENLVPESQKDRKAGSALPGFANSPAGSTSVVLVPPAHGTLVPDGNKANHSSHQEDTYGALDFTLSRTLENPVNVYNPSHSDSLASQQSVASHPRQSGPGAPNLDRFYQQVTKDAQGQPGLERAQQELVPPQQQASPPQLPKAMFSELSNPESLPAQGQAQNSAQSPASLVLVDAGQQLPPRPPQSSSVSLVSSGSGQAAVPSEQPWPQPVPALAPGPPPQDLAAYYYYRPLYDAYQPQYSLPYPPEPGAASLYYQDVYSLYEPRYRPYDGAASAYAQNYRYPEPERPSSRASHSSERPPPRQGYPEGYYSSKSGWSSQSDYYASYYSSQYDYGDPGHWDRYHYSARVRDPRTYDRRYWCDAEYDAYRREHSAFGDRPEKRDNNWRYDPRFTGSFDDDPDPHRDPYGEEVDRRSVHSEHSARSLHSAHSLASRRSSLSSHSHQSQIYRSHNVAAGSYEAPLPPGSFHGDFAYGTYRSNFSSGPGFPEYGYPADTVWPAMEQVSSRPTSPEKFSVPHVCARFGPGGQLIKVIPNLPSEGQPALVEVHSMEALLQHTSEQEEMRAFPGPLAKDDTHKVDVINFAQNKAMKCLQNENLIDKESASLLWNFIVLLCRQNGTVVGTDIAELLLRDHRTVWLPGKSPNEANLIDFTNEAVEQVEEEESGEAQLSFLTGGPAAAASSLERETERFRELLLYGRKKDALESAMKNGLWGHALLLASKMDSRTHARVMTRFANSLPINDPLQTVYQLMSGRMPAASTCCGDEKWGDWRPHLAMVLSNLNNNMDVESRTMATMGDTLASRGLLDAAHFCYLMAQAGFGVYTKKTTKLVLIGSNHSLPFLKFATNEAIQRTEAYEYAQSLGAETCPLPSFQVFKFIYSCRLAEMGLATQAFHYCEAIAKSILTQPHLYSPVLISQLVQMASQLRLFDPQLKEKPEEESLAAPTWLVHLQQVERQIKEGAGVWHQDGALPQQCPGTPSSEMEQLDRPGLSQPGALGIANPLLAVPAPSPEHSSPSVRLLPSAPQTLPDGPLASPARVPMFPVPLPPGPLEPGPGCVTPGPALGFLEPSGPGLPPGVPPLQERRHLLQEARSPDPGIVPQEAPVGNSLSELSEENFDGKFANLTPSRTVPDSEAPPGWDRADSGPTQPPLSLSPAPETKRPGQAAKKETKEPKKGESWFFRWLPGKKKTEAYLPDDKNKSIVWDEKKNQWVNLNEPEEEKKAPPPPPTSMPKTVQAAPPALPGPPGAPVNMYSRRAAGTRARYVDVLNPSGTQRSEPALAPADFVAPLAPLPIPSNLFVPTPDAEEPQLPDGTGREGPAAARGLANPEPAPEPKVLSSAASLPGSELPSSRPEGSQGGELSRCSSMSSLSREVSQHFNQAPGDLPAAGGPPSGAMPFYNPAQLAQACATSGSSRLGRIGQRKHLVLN
Chain of UniProt P19793 (P19793 whole entry, looked up): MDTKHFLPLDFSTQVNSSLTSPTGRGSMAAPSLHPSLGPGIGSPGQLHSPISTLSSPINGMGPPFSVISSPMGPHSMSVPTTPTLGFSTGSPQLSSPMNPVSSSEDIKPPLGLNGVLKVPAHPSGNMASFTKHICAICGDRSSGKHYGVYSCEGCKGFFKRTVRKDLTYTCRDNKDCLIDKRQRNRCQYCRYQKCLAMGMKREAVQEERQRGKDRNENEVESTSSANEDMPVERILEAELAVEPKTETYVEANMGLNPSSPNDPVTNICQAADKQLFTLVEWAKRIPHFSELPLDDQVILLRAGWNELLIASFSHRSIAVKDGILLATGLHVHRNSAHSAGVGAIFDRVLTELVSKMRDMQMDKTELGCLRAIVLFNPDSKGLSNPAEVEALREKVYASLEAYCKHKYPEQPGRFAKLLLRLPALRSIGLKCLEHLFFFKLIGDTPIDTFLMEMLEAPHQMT
Chain of UniProt Q96E14 (Q96E14 whole entry, looked up): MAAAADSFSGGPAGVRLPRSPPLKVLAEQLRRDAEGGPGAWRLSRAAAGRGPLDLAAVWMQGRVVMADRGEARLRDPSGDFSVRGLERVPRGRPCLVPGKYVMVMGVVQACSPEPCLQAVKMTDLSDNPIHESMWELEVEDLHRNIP
Chain of UniProt Q9BWG6 (Q9BWG6 whole entry, looked up): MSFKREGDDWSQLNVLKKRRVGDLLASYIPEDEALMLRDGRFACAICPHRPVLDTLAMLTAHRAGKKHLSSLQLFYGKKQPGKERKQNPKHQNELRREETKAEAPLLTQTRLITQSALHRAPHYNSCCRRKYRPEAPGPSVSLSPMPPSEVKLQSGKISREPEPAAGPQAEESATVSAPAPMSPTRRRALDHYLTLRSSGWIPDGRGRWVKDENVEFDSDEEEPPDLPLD

Target | log2 fold change [1] | log2 fold change [2] | log2 fold change [3] | log2 fold change [4] | log2 fold change (erlotinib) | log2 fold change [5] | log2 fold change [6] | log2 fold change [7] | log2 fold change [8] | log2 fold change [9] | log2 fold change [10] | log2 fold change [11] | log2 fold change (IRAK-1-4 Inhibitor I) | log2 fold change (ralimetinib) | log2 fold change [12] | log2 fold change [13] | log2 fold change [14] | log2 fold change [15] | log2 fold change [16] | log2 fold change (ibrutinib)
RBM45 (UniProt Q8IUH3) | -0.077 | -0.127 | 0.038 | 0.487 (active) | – | – | – | – | – | – | – | – | – | – | – | – | – | – | – | –
RMI2 (UniProt Q96E14) | – | – | 0.011 | – | 0.051 | -0.246 | -0.121 | 0.206 | 0.002 | -0.121 | -0.044 | 0.117 | 0.054 | -0.061 | 0.007 | -0.032 | 0.021 | 0.039 | – | –
RXRA (UniProt P19793) | -0.028 | 0.059 | -0.02 | 0 | 0.102 | – | 0.008 | – | -0.025 | – | – | – | 0.113 | -0.033 | 0.087 | 0.066 | 0.063 | -0.036 | – | –
SEMA4G isoform 2 (UniProt Q9NTN9) | – | – | -0.137 | – | 0.005 | -0.137 | -0.063 | 0.032 | – | -0.011 | 0.034 | -0.112 | – | – | – | -0.013 | -0.021 | – | – | –
RDH11 (UniProt Q8TC12) | -0.021 | -0.013 | -0.037 | -0.111 | 0.018 | 0.087 | -0.02 | 0.015 | 0.006 | -0.065 | -0.037 | 0.063 | 0.012 | 0.005 | -0.043 | 0.068 | -0.039 | -0.039 | – | –
SEC16A isoform 3 (UniProt O15027) | – | – | – | – | – | – | – | – | 0.41 | – | – | – | 0.123 | -0.283 | -0.122 | – | -0.006 | -0.023 | – | –
RLIM (UniProt Q9NVW2) | – | – | 0.465 | – | – | – | – | – | – | – | – | – | – | – | – | – | – | – | -0.021 | 0.014
RNPC3 (UniProt Q96LT9) | 0.017 | -0.027 | -0.028 | -0.003 | 0.004 | – | -0.059 | – | 0.011 | – | – | – | 0.076 | 0.02 | -0.029 | -0.122 | -0.015 | 0.054 | – | –
SCNM1 (UniProt Q9BWG6) | -0.026 | 0.065 | 0.06 | -0.221 | 0.045 | – | 0.044 | – | -0.005 | – | -0.054 | -0.158 | -0.021 | 0.013 | 0.012 | 0.062 | -0.189 | -0.069 | – | –
RPS6KA3 (UniProt P51812) | 0.56 (active) | -0.043 | -0.061 | -0.039 | -0.04 | -0.003 | 0.182 | – | 0.026 | 0.328 | 0.082 | -0.043 | -0.019 | -0.004 | -0.032 | -0.11 | -0.02 | 0.006 | 0.004 | -0.04
SATB2 (UniProt Q9UPW6) | -0.005 | -0.007 | -0.027 | 0.047 | -0.019 | -0.044 | 0.022 | -0.01 | -0.006 | 0.031 | -0.033 | 0.009 | 0.027 | 0.037 | -0.004 | -0.029 | -0.023 | 0.002 | – | –
S100A6 (UniProt P06703) | -0.082 | – | 0.04 | 0.032 | 0.045 | 0.346 | -0.025 | 0 | -0.196 | 0.02 | 0.352 | 0.151 | -0.209 | 0.117 | 0.152 | -0.01 | 0.793 (active) | 0.199 | – | –
RAD54L (UniProt Q92698) | 0.035 | 0 | – | 0.059 | -0.026 | – | -0.005 | – | -0.071 | – | – | – | 0.02 | -0.062 | -0.224 | 0.085 | 0.039 | 0.054 | -0.072 | -0.081
